Dicer processing – blocks human Dicer maturation of pre-miR-21; Q9UPY3; hit rate 6% among 47,000; AID 1347074; cat-ELCCA pre-miR-21 Dicer processing, chemiluminescence; hits give high values; z-score at 25 µM; in the data active = z-score above about 3, passing the limit was not always enough;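 also: plate controls were vehicle for no effect and no enzyme for full effect; higher signal means more uncleaved substrate so more Dicer inhibition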
Starred values were filed as active, the others as inactive. Only a selection was taken, and hits are over-represented in it overall.

For O=S(=O)(c1cccs1)N(Cc1ccccc1)Cc1ccccc1 the results were Dicer processing 0.38.
For Cn1nc(C(F)(F)F)c2cc(C(=O)Nc3ccc(F)c(Cl)c3)sc21 the results were Dicer processing -0.39.
COCCCn1c(-c2ccc(Cl)cc2)cc(-c2cccs2)c1-c1ccccc1 was read as Dicer processing 3.31*.
CCNC(=O)C(NC(=O)OC(C)(C)C)C(C)OCc1ccccc1 (centres undefined) was read as Dicer processing 4.72*.
Screening CC1=C(C(=O)OCCc2ccccc2)C(c2ccc(Br)cc2)C2=C(CCCC2=O)N1 (centres undefined) returned Dicer processing 2.18.
For N#Cc1cccnc1N1CCN(C(=O)Nc2ccc(OC(F)(F)F)cc2)CC1 the results were Dicer processing 3.13*.
For CNCC[C@@H](Oc1cccc2ccccc12)c1cccs1 the results were Dicer processing 5.14.
`CCOC(=O)C1=C(C)NC2=C(C(=O)CC(c3cccs3)C2)C1c1ccc(F)cc1` (centres undefined) gave Dicer processing -0.12.
For CCn1cc(C(=O)O)c(=O)c2cnc(N3CCCC3)nc21 the results were Dicer processing 4.46*.
For S=c1[nH]nc(Cc2ccccc2)n1-c1ccccc1 the results were Dicer processing -0.51.
For FC(F)(F)c1ccccc1NC(=S)Nc1ccc(-c2csnn2)cc1 the results were Dicer processing 2.06.
Screening CCSC1=N/C(=C\c2ccc(OC(C)=O)c(OC)c2)C(=O)S1 returned Dicer processing 0.35.
Screening O=C(Cn1c(NCCO)nc2ccccc21)c1ccco1 returned Dicer processing -0.78.
Screening O=C1Nc2ccc(S(=O)(=O)NCCO)c3cccc1c23 returned Dicer processing 0.31.
Screening COC(=O)c1ccc(N2C(=O)CC(N3CCN(Cc4ccc5c(c4)OCO5)CC3)C2=O)cc1 (centres undefined) returned Dicer processing -0.7.
`COc1cc(-c2ccccc2)nc(N)n1` gave Dicer processing 2.07.
CC(C)Sc1nnnn1-c1ccccc1 was read as Dicer processing 4.91*.
Screening NC1=NC(c2ccccn2)n2c(nc3ccccc32)N1 (centres undefined) returned Dicer processing -1.3.
`Cc1ccc(NC2=NC(c3ccccc3)n3c(nc(C)cc3=O)N2)c(C)c1` (centres undefined) gave Dicer processing 1.98.
Cc1ccccc1OCCn1c(N)nc2ccccc21 was read as Dicer processing 0.91.
For CSc1ncc2c(n1)CC(C)(C)C/C2=N/OC(=O)c1ccc(Cl)cc1 the results were Dicer processing -1.16.
`CCOc1cccc(=O)c2c(C)n(-c3ccc(OC)cc3)c(C)c12` gave Dicer processing -0.08.
CCOC(=O)CSC(=S)Nc1ccccc1Cl was read as Dicer processing -2.79.
Screening COc1ccc(/C=C2/N=C3SC(C)C(=O)N3C2=O)cc1 (centres undefined) returned Dicer processing 1.97.
For Oc1ccc(Nc2nc(-c3ccccc3)nc3ccccc23)cc1 the results were Dicer processing 2.24.
`FC(F)(F)c1ccc(-c2nc(=S)[nH][nH]2)cc1` gave Dicer processing -0.04.
For O=C(CSc1ncnc2sc3c(c12)CCCC3)Nc1ccc2c(c1)OCCO2 the results were Dicer processing -0.51.
`Cc1cccc(NC(c2ccc3c(c2)OCO3)c2ccc3cccnc3c2O)n1` (centres undefined) gave Dicer processing 2.33.
N=C1C(c2nc3ccccc3s2)=C(O)CN1C1CCCCC1 was read as Dicer processing 3.09*.
Screening O=C(NNC(=O)c1cccc2ccccc12)c1ccc2nccnc2c1 returned Dicer processing -0.75.
For COc1ccc(C(Nc2cccc(C)n2)c2ccc3cccnc3c2O)cc1 (centres undefined) the results were Dicer processing 9.1*.
`O=C(O)C1CC(=O)N(Cc2ccc(F)cc2)C1` (centres undefined) gave Dicer processing 0.24.
`CC1(C)CC(=O)C=C(SCCS(=O)(=O)c2ccccc2)S1` gave Dicer processing 1.9.
`CCOC(=O)NNC(=O)NCCCc1ccc2ccc3cccc4ccc1c2c34` gave Dicer processing 2.28.
Screening CCCSc1nnc2c(n1)OC(C)=Nc1ccc(Br)cc1-2 returned Dicer processing 3.7*.
For N#CC(=C1SCCCCS1)S(=O)(=O)c1ccc(Cl)cc1 the results were Dicer processing 0.36.
Screening Cn1cc([N+](=O)[O-])c(C(=O)Nc2ccc(Cl)cc2)n1 returned Dicer processing 1.69.
For FC(F)(F)c1ccc2nc(-c3ccc(Cl)c(Cl)c3)cnc2c1 the results were Dicer processing -1.18.
Cc1cc(C)n(C2=NCCN2S(C)(=O)=O)n1 was read as Dicer processing 1.1.
`Cn1c(=O)c2c(ncn2Cc2ccc(Cl)cc2)n(C)c1=O` gave Dicer processing -0.04.
CCCc1nc2sc3c(NCCN4CCOCC4)ncnc3c2c2c1CCCC2 was read as Dicer processing -0.25.
Screening CCCN1C(=O)C2(/C(=C(/O)c3ccccc3)C(=O)C(=O)N2CCN2CCOCC2)c2ccccc21 (centres undefined) returned Dicer processing 4.67*.
`CCOc1ccc(Nc2cc(C)nc3ccc(OC)cc23)cc1` gave Dicer processing 2.86.
COC(OC)c1ccc(C#N)c(SCC(=O)c2ccc(Cl)cc2)n1 was read as Dicer processing -0.2.
For CC(CN1CCOCC1)OC(=O)c1ccc2c(c1)OCCO2 (centres undefined) the results were Dicer processing 2.92.
Clc1cc(Cl)cc(N=CNc2cc(Cl)cc(Cl)c2)c1 was read as Dicer processing -2.68.
`NC(=O)C1CCN(C(=O)N2c3ccccc3Sc3ccccc32)CC1` gave Dicer processing 2.17.
`C=C[C@H]1CN2CCC1C[C@H]2[C@H](O)c1ccnc2ccc(OC)cc12` (some centres undefined) gave Dicer processing 0.54.
`Cc1nc(-c2ccc(Cl)cc2)cs1` gave Dicer processing 2.62.
Screening Cc1ccc(NNC(=O)c2c(-c3c(F)cccc3Cl)noc2C)cc1Cl returned Dicer processing 1.45.
O=C(NCC1CC1)Nc1ccc2c(c1)CCO2 was read as Dicer processing 1.04.
COc1ccc(C2Nc3ccc4ccccc4c3C3=C2C(=O)CCC3)cc1OC (centres undefined) was read as Dicer processing 4.55*.
`COc1ccc2[nH]cc(CCNC3CC(=O)N(c4ccc(Br)cc4)C3=O)c2c1` (centres undefined) gave Dicer processing 3.49*.
Screening CSc1ccc(C2C(C(=O)OC3CCCC3)=C(C)NC3=C2C(=O)CCC3)cc1 (centres undefined) returned Dicer processing 2.56.
Cc1ccc(O)c(C2=NN3C(C2)c2ccccc2OC3c2cccnc2)c1 (centres undefined) was read as Dicer processing 2.95.
`CCOC(=O)c1c(C)oc2cc(Cl)c(O)c(CN(C)C)c12` gave Dicer processing 1.81.
